Consider 40 sequences from the supplement of paper PMC6555819.

One assay deals with RARb:RXRa (NR concentration 270 nM, RXRa partner concentration 90 nM). The assay can be described thus: PBM binding z-score (relative to random genomic background probes); higher = stronger binding; sequences stand for … in GC…GCGATTGACAGCGTAGAATGAAGG
A digest of the protocol: (§1)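 For binding z-scores, the reference was random background probes on custom Agilent 4×180K protein-binding microarrays. These arrays were incubated 1 h with ligand-free nuclear receptor dimers in PBS pH 7.4, 2% milk, 0.02% Triton X-100, 1 mM DTT, 0.2 mg/mL BSA and 0.4 mg/ml salmon testes DNA. Fluorescence was scanned after antibody detection of each partner (one per run) and regression-normalized.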
Consider ATCGAAATGTCGAGGTGAGTATAGAGAAAGGGAA, for which the PBM binding z-score was found to be 0.538.

ACTAGCAGGCCCAGTTTGGGTCACTCAAACAAAG yielded a PBM binding z-score of 0.828.

With CCTAGTTGGTCGGGAGGTCACACACCGGATATGA, the PBM binding z-score amounted to 3.47.

In turn, ATCTCTAGGTAAAGACAGTTCAGTGAATGCAAAT yielded a PBM binding z-score of 0.625.

The sequence CCGATTGGGGCAAGGTTACCATAACGCACAGCCA had a PBM binding z-score of 1.67.

Take GCTGTTAGGTCAACTGATGGTCAGCTAAAGCTCG: the PBM binding z-score was found to be 4.4.

For AGAATGAGGTTATACGTAGTTCAGGGAAGAAAGT, the PBM binding z-score stood at 1.96.

CCTTGTTGGTCAAGGTCACACACGCTATAGGTAC gave a PBM binding z-score of 4.3.

Sequence CGTCCAAGGTCAGAGAGGTCAGTTAATGCCGAGT gave a PBM binding z-score of 5.22.

TCGAGTAGGTCAGGGGCATTCAGAATGGCGTCGA: the PBM binding z-score was found to be 3.39.

For the sequence GCAGACAGGTGAAACGCAGGAAACTCAGGGTGGC, the PBM binding z-score came to 0.527.

Consider ACTCGGAGAACAAAGGTCAGAGCTACGCCAGTGA, for which the PBM binding z-score is 4.21.

ATCTCTAGGTAAAGATAGATCAGTGAATGCAAAT: the PBM binding z-score is -0.27.

CGTCCAAGGGCAAAGGTCAGTGAAGAGATGACGG registered a PBM binding z-score of 4.78.

In turn, TCTCGGAGGACACGAACGGTCAGAGCTCGACATC displayed a PBM binding z-score of 2.1.

GCGACTGGGGTATCAGCAGGTTACCATAACTTAA registered a PBM binding z-score of 0.249.

On to ATCTCTAGGTAAAAAGTTCAGTGAAAGAGAGGAC, for which the PBM binding z-score stood at 2.38.

As for CTCGAAAGGTCGGTTAAGGTGAGTATACGGATAA, the PBM binding z-score was 3.22.

Take GCTGCTAGGTCAGGTTGGTCACCTAACGGGTACG: the PBM binding z-score was 3.39.

For the sequence GGAACGAGGGCAAAGTTGATAGCATCTGTCGACG, the PBM binding z-score was 2.37.

Regarding CCTTACGGGTGACTGACAGGTTATAGCATTTGGA, the PBM binding z-score came to 0.546.

Consider AATCCAGGGTCATCGTAGGCCAGAGTACGCACAG, for which the PBM binding z-score was found to be 4.32.

In turn, ACTAGCAGGCCAAGTCTGGGTCACTCAAACAAAG had a PBM binding z-score of 1.75.

Consider ATCTCTAGGTAAGACTAAGTTCAGTGAAGAACGC, for which the PBM binding z-score was found to be 1.19.

Take CAAACTAGGTCAGCGGAAGGTCAAAGTCCGCATG: the PBM binding z-score was 4.89.

Regarding GATACAGGGTCAAGGCCGGAGTACGCGTATTGAT, the PBM binding z-score was found to be 4.55.

Take GCGTACGGGTCAAAGGTTATAGCATGAATAGAAT: the PBM binding z-score was found to be 4.64.

CGATCGAGGGCATGAGTTGATAGCAAATGCCGAT gave a PBM binding z-score of 1.94.

As to GTACCTAGGTGAATAGGTCGTTGATGAGTAGGCG, the PBM binding z-score came to 1.15.

For the sequence TCTATTAGTTTATTAGGGCAACCGAAACAGCGGA, the PBM binding z-score amounted to 1.57.

Regarding GCTCGGCGGACAAGGTCAGAGCTTTGTCCGTAGA, the PBM binding z-score stood at 2.81.

Consider ACTAGCAGGCCAAGGGTCTCTCAAGATTAGTCCG, for which the PBM binding z-score was 0.516.

GCTGCTAGGTCAGGTTGGTCAGATAACGGGTACG gave a PBM binding z-score of 3.22.

Take GCTAGCAGGCCATTTGAGTCACTCAATGACGGGC: the PBM binding z-score amounted to 0.073.

As to CGAACGAGGGCATGCGTTGATAGCAAATGCCGAT, the PBM binding z-score came out at 1.95.

As to AATAGCAGGCCAAGTTTGGGTCACTCAAACAAAG, the PBM binding z-score was 1.98.

As for TCTAGTTCGTCAAAGGTCACACACTCGAAATGCG, the PBM binding z-score was determined as 5.24.

ACTTACGGGTCAACGAGGTTATAGTACGCGTATA: the PBM binding z-score came out at 4.13.

AGAATGAGGGCAATGAGTTGATAGCACGGGTGGC came in with a PBM binding z-score of 2.04.

The sequence ACTAGCAGGCCAAGTTTGGGTCACTGAAACAAAG came in with a PBM binding z-score of 2.

A further assay has as its system RARb homodimer (NR concentration 270 nM). The description is as above. A digest of the protocol: as §1
For ATCGAAATGTCGAGGTGAGTATAGAGAAAGGGAA, the PBM binding z-score was -0.158.

ACTAGCAGGCCCAGTTTGGGTCACTCAAACAAAG showed a PBM binding z-score of 1.42.

As to CCTAGTTGGTCGGGAGGTCACACACCGGATATGA, the PBM binding z-score came out at 4.12.

ATCTCTAGGTAAAGACAGTTCAGTGAATGCAAAT gave a PBM binding z-score of 0.886.

On to CCGATTGGGGCAAGGTTACCATAACGCACAGCCA, for which the PBM binding z-score came to 1.

GCTGTTAGGTCAACTGATGGTCAGCTAAAGCTCG had a PBM binding z-score of 3.65.

AGAATGAGGTTATACGTAGTTCAGGGAAGAAAGT: the PBM binding z-score stood at 1.63.

CCTTGTTGGTCAAGGTCACACACGCTATAGGTAC came in with a PBM binding z-score of 4.53.

As for CGTCCAAGGTCAGAGAGGTCAGTTAATGCCGAGT, the PBM binding z-score amounted to 5.24.

Regarding TCGAGTAGGTCAGGGGCATTCAGAATGGCGTCGA, the PBM binding z-score was determined as 2.9.

GCAGACAGGTGAAACGCAGGAAACTCAGGGTGGC returned a PBM binding z-score of 0.0136.

In the case of ACTCGGAGAACAAAGGTCAGAGCTACGCCAGTGA, the PBM binding z-score turned out to be 4.39.

Consider ATCTCTAGGTAAAGATAGATCAGTGAATGCAAAT, for which the PBM binding z-score is -0.493.

On to CGTCCAAGGGCAAAGGTCAGTGAAGAGATGACGG, for which the PBM binding z-score was determined as 4.71.

Regarding TCTCGGAGGACACGAACGGTCAGAGCTCGACATC, the PBM binding z-score came out at 1.89.

Sequence GCGACTGGGGTATCAGCAGGTTACCATAACTTAA had a PBM binding z-score of 0.852.

The sequence ATCTCTAGGTAAAAAGTTCAGTGAAAGAGAGGAC had a PBM binding z-score of 2.67.

For CTCGAAAGGTCGGTTAAGGTGAGTATACGGATAA, the PBM binding z-score was determined as 2.84.

Sequence GCTGCTAGGTCAGGTTGGTCACCTAACGGGTACG gave a PBM binding z-score of 2.81.

Sequence GGAACGAGGGCAAAGTTGATAGCATCTGTCGACG registered a PBM binding z-score of 1.33.

CCTTACGGGTGACTGACAGGTTATAGCATTTGGA came in with a PBM binding z-score of 0.601.

AATCCAGGGTCATCGTAGGCCAGAGTACGCACAG registered a PBM binding z-score of 3.82.

Sequence ACTAGCAGGCCAAGTCTGGGTCACTCAAACAAAG yielded a PBM binding z-score of 2.36.

Turning to ATCTCTAGGTAAGACTAAGTTCAGTGAAGAACGC, the PBM binding z-score amounted to 1.85.

In turn, CAAACTAGGTCAGCGGAAGGTCAAAGTCCGCATG showed a PBM binding z-score of 5.24.

The sequence GATACAGGGTCAAGGCCGGAGTACGCGTATTGAT yielded a PBM binding z-score of 3.43.

The sequence GCGTACGGGTCAAAGGTTATAGCATGAATAGAAT gave a PBM binding z-score of 3.14.

Regarding CGATCGAGGGCATGAGTTGATAGCAAATGCCGAT, the PBM binding z-score was 0.615.

GTACCTAGGTGAATAGGTCGTTGATGAGTAGGCG: the PBM binding z-score was determined as 1.12.

In turn, TCTATTAGTTTATTAGGGCAACCGAAACAGCGGA returned a PBM binding z-score of 1.56.

GCTCGGCGGACAAGGTCAGAGCTTTGTCCGTAGA gave a PBM binding z-score of 2.47.

Take ACTAGCAGGCCAAGGGTCTCTCAAGATTAGTCCG: the PBM binding z-score is -0.0592.

Regarding GCTGCTAGGTCAGGTTGGTCAGATAACGGGTACG, the PBM binding z-score came to 2.53.

In turn, GCTAGCAGGCCATTTGAGTCACTCAATGACGGGC returned a PBM binding z-score of -0.381.

As for CGAACGAGGGCATGCGTTGATAGCAAATGCCGAT, the PBM binding z-score came to 0.766.

AATAGCAGGCCAAGTTTGGGTCACTCAAACAAAG displayed a PBM binding z-score of 2.31.

TCTAGTTCGTCAAAGGTCACACACTCGAAATGCG returned a PBM binding z-score of 4.99.

As for ACTTACGGGTCAACGAGGTTATAGTACGCGTATA, the PBM binding z-score came to 3.9.

In the case of AGAATGAGGGCAATGAGTTGATAGCACGGGTGGC, the PBM binding z-score came out at 1.18.

ACTAGCAGGCCAAGTTTGGGTCACTGAAACAAAG displayed a PBM binding z-score of 2.33.
